Assay results published in PubChem BioAssay.
Active and inactive are the calls of the source.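 The calls were made as follows, unless noted: active = NADPH fluorescence slope more negative than the mean of all samples by about 3 SD, 99.7% confidence; inactive = the rest.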

Assays:
[1] = inhibitors of TNFa-induced NFkB p65 translocation, primary screen, imaging, HUVEC, MLSMR starter and 10KST1 sets (AID 438;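 active = inhibition above 20% together with a positive visual image hit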;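 also: compound added about 3h40 before a 20 min TNFalpha stimulation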;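 as to inhibition: signal is the nuclear over cytoplasmic p65 intensity ratio per well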); conditions: HUVEC TNFa-induced p65 nuclear translocation; cell count: measured here: nuclei count (cytotoxicity indicator), at 2.08 µM; inhibition: at 2 µM, stronger effect = higher value, 0% TNFa-plus-vehicle, 100% no-TNFa wells
[2] = inhibitors of mutant huntingtin aggregation, primary screen, imaging, exon1htt(103Q)mCFP cells, high-content imaging (AID 483;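 active = visual image review flags a hit and inhibition of aggregation exceeds 20%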;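 also: compound exposure lasted 3 days before fixation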;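 as to nuclei count: percent of the per-plate median nuclei count of sample wells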); conditions: exon1htt(103Q)mCFP cell line, aggregate imaging, at 2 µM; inhibition of aggregation: stronger effect = higher value; nuclei count: measured here: cell count, toxicity
[3] = inhibitors of E-selectin induction by TNFa, primary screen, imaging, HUVEC, immunofluorescence, MLSMR starter and 10KST1 sets (AID 487;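 active = visually confirmed hit in the image check and inhibition above 20%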;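 as to inhibition: signal is fraction of cell area covered by stained E-selectin grains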;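 as to nuclei count: 100% = median nuclei count of all wells on the same plate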); conditions: HUVEC TNFalpha-induced E-selectin immunofluorescence imaging, at 2 µM; inhibition: stronger effect = higher value; nuclei count: measured here: cell number, toxicity
[4] = molecular target: Voltage-gated potassium channel subunit beta-2 (Rattus norvegicus) (UniProt P62483); test: KvBeta enzyme negative modulators, primary screen, biochemical, NADPH fluorescence (AID 622;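 active = fluorescence slope higher than the sample average by over 3 SD, cut at about -0.22 in these data, passing the limit was not always enough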;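 also: slope of raw intensity against log time taken from 70 to 1610 s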); conditions: recombinant KvBeta, 4-cyanobenzaldehyde reduction, at 10 µM, stronger effect = higher value
[5] = molecular target: Voltage-gated potassium channel subunit beta-2 (Rattus norvegicus) (UniProt P62483); test: KvBeta positive modulators, primary screen, biochemical, NADPH fluorescence (AID 623); conditions: Recombinant KvBeta, NADPH fluorescence decrease slope, 10 min; at 10 µM; stronger effect = lower value;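 also: fluorescence intensity change per second fitted from 20 to 320 s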
[6] = molecular target: Alpha-2C adrenergic receptor (Homo sapiens) (UniProt P18825); test: modulators of alpha2C/GIRK thallium flux, primary screen, cell-based, HEK293 alpha2C/GIRK1/2 (AID 624;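 active = fluorescence slope after compound addition differing from the mean of all screened samples at 99.7% confidence, in either direction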;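 also: slope of fluorescence ratio to pre-addition baseline per second over 15 to 24 s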); conditions: thallium flux BTC fluorescence, at 10 µM, actives lie on both sides
[7] = inhibitors of Sendai virus-induced IRF3 signaling, primary screen, TLR/RLR signaling modifier project, cell-based, Sendai virus stimulus, luciferase, 10K MLSCN set (AID 602276;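 active = inhibition at or above 50% at 10 µM; inactive = inhibition below 50%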;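 also: firefly luciferase from ISG56 promoter only with Renilla not read in this screen; 0% = Sendai virus plus DMSO and 100% = medium plus DMSO without virus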); conditions: HEK293 RL24 IRF3 luciferase reporter, at 10 µM, stronger effect = higher value
[8] = inhibitors of poly I:C-induced TLR3 signaling, primary screen, cell-based, poly I:C stimulus, luciferase, 10K MLSCN set (AID 602277;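 active = inhibition of the reporter signal at or above 50%; inactive = inhibition below 50%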); conditions: HEK293-TLR3 RL24 IRF3 luciferase reporter, at 10 µM, stronger effect = higher value

Voltage-gated potassium channel subunit beta-2 (Rattus norvegicus), sequence (P62483 whole entry, looked up): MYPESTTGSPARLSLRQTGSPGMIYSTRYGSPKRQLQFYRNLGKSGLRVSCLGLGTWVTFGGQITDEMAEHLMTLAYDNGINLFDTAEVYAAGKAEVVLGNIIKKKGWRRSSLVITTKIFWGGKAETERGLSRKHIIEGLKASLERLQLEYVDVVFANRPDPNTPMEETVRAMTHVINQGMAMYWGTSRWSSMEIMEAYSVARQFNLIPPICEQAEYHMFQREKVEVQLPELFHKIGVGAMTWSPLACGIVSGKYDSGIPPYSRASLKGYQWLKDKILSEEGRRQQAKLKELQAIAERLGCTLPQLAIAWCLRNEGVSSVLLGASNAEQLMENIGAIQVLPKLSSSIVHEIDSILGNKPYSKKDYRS
Alpha-2C adrenergic receptor (Homo sapiens), sequence (P18825 whole entry, looked up): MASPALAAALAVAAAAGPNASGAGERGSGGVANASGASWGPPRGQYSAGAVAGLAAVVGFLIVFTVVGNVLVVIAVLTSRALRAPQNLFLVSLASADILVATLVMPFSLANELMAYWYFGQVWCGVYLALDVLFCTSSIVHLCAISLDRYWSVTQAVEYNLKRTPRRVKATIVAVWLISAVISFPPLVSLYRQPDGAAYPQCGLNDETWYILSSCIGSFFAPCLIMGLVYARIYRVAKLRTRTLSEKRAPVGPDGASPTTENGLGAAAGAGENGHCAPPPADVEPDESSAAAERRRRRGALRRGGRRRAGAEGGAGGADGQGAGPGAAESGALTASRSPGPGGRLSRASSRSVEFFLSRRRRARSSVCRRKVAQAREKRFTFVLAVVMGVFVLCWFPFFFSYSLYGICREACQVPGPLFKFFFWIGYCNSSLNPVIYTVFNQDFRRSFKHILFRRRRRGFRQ

SMILES | cell count [1] | inhibition [1] | inhibition of aggregation [2] | nuclei count [2] | inhibition [3] | nuclei count [3] | fluorescence slope [4] | NADPH fluorescence slope [5] | slope [6] | inhibition [7] | inhibition [8]
Cn1nc(CC(=O)Nc2ccc(N3CCN(C(=O)OC(C)(C)C)CC3)cc2)c2ccccc2c1=O | 639 | -32.6% (inactive) | -11.8% (inactive) | 91.2% | -34.7% (inactive) | 99% | -0.493 (inactive) | 8.9e-05 (inactive) | 0.00619 (inactive) | -10.5% (inactive) | -50.4% (inactive)
CCN1C(=O)c2ccccc2S(=O)c2ccc(C(=O)NC3CC3)cc21 (centres undefined) | 533 | 0.6% (inactive) | 20.1% (inactive) | 74.1% | 6.3% (inactive) | 104% | -0.505 (inactive) | -2.6e-05 (inactive) | 0.0077 (inactive) | 17.3% (inactive) | 24% (inactive)
O=C(c1ccc2c(c1)[nH]c(=S)n1c3ccccc3nc21)N1CCN(c2ncccn2)CC1 | 515 | 4.8% (inactive) | -5.1% (inactive) | 105% | -28.7% (inactive) | 114% | -0.347 (inactive) | -1.3e-05 (inactive) | 0.00281 (inactive) | 13.2% (inactive) | 19.4% (inactive)
CC1CCc2nn(CC(=O)NCCN3CCOCC3)cc2C1 (centres undefined) | 605 | 4% (inactive) | -0.2% (inactive) | 94.5% | 42.1% (inactive) | 97% | -0.612 (inactive) | 5.1e-06 (inactive) | 0.00648 (inactive) | 7.91% (inactive) | 24.3% (inactive)
CCCNS(=O)(=O)c1ccc(OCC(=O)NCc2ccc3c(c2)OCO3)cc1 | 434 | 1.7% (inactive) | -1.9% (inactive) | 108% | -93.9% (inactive) | 106% | -0.368 (inactive) | -6.9e-05 (inactive) | 0.00408 (inactive) | 12.8% (inactive) | 17.9% (inactive)
Cc1cc(C)n2cc(CSc3nnnn3-c3ccc(Cl)cc3)nc2n1 | 446 | 2.4% (inactive) | -22.5% (inactive) | 99.6% | 15.8% (inactive) | 91.8% | -0.517 (inactive) | -3.7e-05 (inactive) | 0.00492 (inactive) | 19.2% (inactive) | 16.6% (inactive)
CCOC(=O)N1CCN(C(=O)CCc2ccc(S(=O)(=O)NCCc3ccccc3)cc2)CC1 | 735 | -1.6% (inactive) | 4.3% (inactive) | 102% | -24.7% (inactive) | 123% | -0.413 (inactive) | -9.6e-06 (inactive) | 0.00346 (inactive) | 2.18% (inactive) | 5.38% (inactive)
COc1ccc(C2CC(=O)C3=C(C2)Nc2ccccc2N(C(=O)C2CC2)C3c2cccnc2)cc1OC (centres undefined) | 683 | -10.9% (inactive) | -43.4% (inactive) | 87.2% | 0.8% (inactive) | 98.6% | -0.367 (inactive) | 7.5e-06 (inactive) | 0.00392 (inactive) | 10.6% (inactive) | 17.6% (inactive)
CCCC(=O)Nc1ccccc1-c1nnn(CC(=O)Nc2ccc(OC)cc2)n1 | 674 | 21.5% (inactive) | -11.7% (inactive) | 115% | -36.7% (inactive) | 83.3% | -0.36 (inactive) | 1e-05 (inactive) | 0.0062 (inactive) | 14.1% (inactive) | 13.7% (inactive)
CC1NC(=O)NC1CCCCCC(=O)NCCc1ccccc1 (centres undefined) | 391 | 7.3% (inactive) | 7.5% (inactive) | 110% | -86.2% (inactive) | 113% | -0.441 (inactive) | -1.4e-05 (inactive) | 0.006 (inactive) | 5.75% (inactive) | 15.3% (inactive)
COC(=O)c1sc2ccccc2c1NC(=O)c1cccs1 | 729 | 16.4% (inactive) | 21.4% (inactive) | 101% | 1.4% (inactive) | 99.1% | -0.551 (inactive) | -2.2e-05 (inactive) | 0.00536 (inactive) | -16.8% (inactive) | -27.9% (inactive)
OC1(c2cccc(C(F)(F)F)c2)CCN(c2ccc(-c3ccccc3)nn2)CC1 | 853 | 4.3% (inactive) | -13.4% (inactive) | 96.8% | -25.2% (inactive) | 106% | -0.456 (inactive) | -4.5e-05 (inactive) | 0.00688 (inactive) | -40.7% (inactive) | -99% (inactive)
O=S1(=O)C=C(Oc2ccc(F)cc2)c2ccccc21 | 377 | -2.7% (inactive) | -8.6% (inactive) | 108% | -0.9% (inactive) | 111% | -0.321 (inactive) | -7.4e-05 (inactive) | 0.00496 (inactive) | 5.55% (inactive) | 7.32% (inactive)
O=C(NCCc1c[nH]c2ccccc12)c1ccc(S(=O)(=O)NCc2ccco2)cc1 | 398 | 9.3% (inactive) | 14.7% (inactive) | 89.6% | -42.9% (inactive) | 98.6% | -0.578 (inactive) | -2.7e-05 (inactive) | 0.00486 (inactive) | 15.3% (inactive) | 30.7% (inactive)
